# Bioassay records (PubChem BioAssay)
# An excerpt weighted towards active compounds, which were near 13% of everything screened.
# Lassa entry inh: blocks Lassa virus binding to or entry into cells; Potency, µM (series often up to 37.9 µM), for the others: top-dose activity change, negative = inhibition, usual class: inhibitors; AID 540256; 1.2% of 300,000 active; Lassa virus pseudotype entry inhibition, cell reporter; calls by dose curve; tested in HEK293 cells; also: potency is read from the fitted curve at half-maximal effect; % is scaled to controls: 0 for no effect and ±100 for the full control effect; nearly all actives have a fitted effect of over 50% in size
# Shiga inhibitor: Shiga toxin inhibition; Vero cells, Shiga toxin protein synthesis inhibition reporter; inhibition, % at 38.7 µM; 9.2% of 290,000 active; in the data active = inhibition mostly above about 28%, no sharp cut-off; inactive = mostly below about 43%; also: 0% is about no effect
# FMDV inh: foot and mouth disease virus antiviral activity. FMDV antiviral cell-based qHTS. Potency, µM (highest dose often 57.9 µM), for the others: at the highest dose activity change, negative = inhibition, usual class: inhibitors. 1.2% of 410,000 active. AID 1159524; calls by dose curve; tested in HEK293T cells; also: read-out not given here; potency is read from the fitted curve at half-maximal effect; % is scaled to controls: 0 for no effect and ±100 for the full control effect; nearly all actives have a fitted effect of over 45% in size
# HCV inh: inhibitors of hepatitis C virus infection; Huh7.5.1 HCVcc-Cre infection, luciferase reporter, 44 h; Potency, µM (titrated, usually from 41.8 µM), without a hit: top-dose activity change, negative = inhibition, hits mostly inhibitors; 3.4% of 340,000 active; active = well fitted inhibition curve with a large enough effect; inconclusive = small, poorly fitted or top-dose-only effect, or another doubt; inactive = no such curve, though single readings can be large or run the other way; also: potency is read from the fitted curve at half-maximal effect; % is scaled to controls: 0 for no effect and ±100 for the full control effect
#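 Luciferase read-out (15 sec integration) after a 15 min room-temperature substrate step quantifies HCVcc-Cre infection. Cells, 1,000 per well, had compound added 4 h post-plating, then virus at ~0.5 moi, and were cultured 44 h.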
# CHX counter: counter-screen for Shiga toxin inhibitors: cycloheximide protein synthesis inhibition; AID 2314; max response, %; cell reporter, cycloheximide protein synthesis inhibition counterscreen; 12% of 300,000 active; in the data active = max response mostly above about 13%, no sharp cut-off; inactive = mostly below about 14%; also: read at 38.3 µM for the half of the compounds with a filed dose; 0% is about no effect
# Marburg entry inh: Marburg virus entry inhibition. Potency, µM (doses to about 37.8 µM), inactives show top-dose activity change, negative = inhibition, actives largely listed as inhibitors. AID 540276. Marburg virus pseudotyped entry inhibition, cell reporter. 1.8% of 300,000 active; calls by dose curve; tested in HEK293 cells; also: potency is read from the fitted curve at half-maximal effect; % is scaled to controls: 0 for no effect and ±100 for the full control effect
# Active calls of the source: *; ? = inconclusive; . = no result shown; + = active, no number; [ ] = another dose, or the depositor's remark.
SMILES,Lassa entry inh,Shiga inhibitor,FMDV inh,HCV inh,CHX counter,Marburg entry inh
CCC(C)C(=O)Nc1cccc(SC)c1 (stereo unspecified),.,56,.,.,16*,.
Cc1cccc(C)c1OCc1cc(C(=O)N(Cc2c(C)nn(C)c2C)C2CC2)no1,.,2,20µM*,10µM*,-2,.
CCc1ccc(C(=O)Nc2ccc3nn(-c4ccc(C)c(Cl)c4)nc3c2)cc1,14%[46.1 µM],.,22%,.,.,?
CCN(CC)CCN(C(=O)C1=COCCO1)c1nc2cc(C)cc(C)c2s1,-14%,-8,?,?,-1,11µM*
CCOC(=O)c1cc2c(s1)-c1ccccc1CC2,3%,67*,33%,4%,37*,?
COc1cc(/C=C/C(=O)c2c(O)n(CCc3ccccc3)c(=O)[nH]c2=O)ccc1O,?,11,-5%,-2%,-1,?
Cc1ccc(NC2=CC(=O)C(=O)c3ccccc32)cc1,?,115*,-39%,10µM*,43*,?
CCOC(=O)c1c(C)oc2ncnc(N3CCN(c4ccccc4)CC3)c12,-25%[46.1 µM],.,28µM*,.,.,.
NC(=O)c1c(/N=C/c2cccnc2)sc2c1CCCC2,18%,47*,60%,-11%,25*,-20%
CC(C)CC(=O)Nc1ccc(-c2cn3cccnc3n2)cc1,.,88*,73%,-14%,29*,-3%
COc1ccc(-c2cc3nc(-c4ccccc4)cc(N4CCCC(O)C4)n3n2)cc1 (stereo unspecified),.,-11,-10%,6.3µM*,2,.
Cc1ccc(N2CC(O)=C(c3ccccc3)C2=N)cc1,4%,24,34%,9%,18*,?
CCN(CC)S(=O)(=O)c1ccc(NCC2COc3ccccc3O2)c([N+](=O)[O-])c1 (stereo unspecified),?,21,0%,?,20*,?
O=C(CN1CCN(c2ccccc2O)CC1)Nc1cc(S(=O)(=O)N2CCCC2)ccc1Cl,.,.,-21%,11µM*,.,.
CCOC(=O)/C(C#N)=c1/s/c(=C2\C=Cc3ccccc3N2CC)c(=O)n1CC,?,-20,-17%,21%,-2,11%
C/C(=N\NC(=O)c1ccc(Cl)cc1)c1cccc(NC(=O)c2cccnc2)c1,23%,45*,-4%,?,38*,-9%
CCOC(=O)c1ccccc1NC(=O)Cn1c(-c2nonc2N)nc2ccccc21,?,-19,0%,?,0,0.052µM*
O=C1OCc2cc(-n3cccc3)ccc21,5%,28,23%,?,17*,?
COc1ccc(OCCNc2cc(Cl)ccc2[N+](=O)[O-])cc1,4%,1,.,?,17*,1%
O=C1C2=C(C(=O)c3ccccc31)C1O[C@](c3ccsc3)(Cc3c1ccc1ccccc31)O2,.,+,.,.,33*,.
Cc1ccc(Cn2c(=S)[nH]c3ccc(N4CCOCC4)cc3c2=O)o1,?,27,?,?,16*,2%
O=C(CS(=O)c1ccc(C(F)(F)F)cc1[N+](=O)[O-])Oc1ccccc1 (stereo unspecified),?,-3,28µM*,?,25*,?
O=C(Nc1ccc(F)cc1)c1cccnc1,.,-8,4%,7%,-4,.
CC(C)CCn1c(-c2nonc2N)nc2ccccc21,-23%,-8,-1%,11µM*,-2,?
CCOC(=O)CC1C(=O)NC2CCCCC2N1C(=O)Nc1ccc(Cl)cc1 (stereo unspecified),3%,20,-2%,1%,28*,13%
SMILES,Lassa entry inh,Shiga inhibitor,FMDV inh,HCV inh,CHX counter,Marburg entry inh
Cc1ccc2oc(=O)c(-c3nc4ccc(C)cc4[nH]3)cc2c1,3%[46.1 µM],.,34%,.,.,.
Cc1cc(C(=O)COc2cccc3cccnc23)c(C)n1C,?,2,4%,-13%,-1,?
O=[N+]([O-])c1ccc(S(=O)(=O)c2cccc(C(F)(F)F)c2)nc1,?,.,18µM*,?,.,11µM*
COCCn1c(C)cc(C2=NNC(=Nc3ccc(Cl)cc3Cl)SC2)c1C,-15%,-10,5%,-12%,-3,?
CCOC(=O)c1sc(NC(=O)CN2CCN(c3ccc(OC)cc3)CC2)nc1C,6%[46.1 µM],-6,-2%,-21%,-1,6%[46.1 µM]
N#CCOc1ccc2oc(-c3ccco3)cc(=O)c2c1,.,19,.,.,11,.
Cc1cc(Nc2cc(C)on2)n2ncnc2n1,.,13,-21%,-3%,-1,.
Cc1ccccc1C(=O)N1CCN(c2ccc(NC(=S)NC(=O)c3ccco3)cc2)CC1,.,-3,25µM*,6%,1,.
Cc1cccc(/C=C\c2ccccc2)n1,.,.,27%,.,.,?
O=C1CC(=C(c2ccccc2)c2ccccc2)C(=O)N1CCCCN1CCN(c2cccc(Cl)c2)CC1,?,-12,?,11µM*,-1,?
CC(=O)NC1CCCc2c1cnn2-c1ccc(C(C)(C)C)cc1 (stereo unspecified),-23%,53,-20%,10µM*,1,7%
COc1cccc(NC(=O)COc2ccc3c(c2)CCC3)c1,.,38*,42%,?,23*,.
Cc1ccc(S(=O)(=O)NC2(C(=O)O)CCCC2)cc1,1%[46.1 µM],.,-12%,23%,.,19%
Oc1cccnc1SCc1ccccc1,.,.,-11%,18%,.,.
Cc1ccnc(NC(=O)c2ccc(S(=O)(=O)N3CCCC3)cc2)c1,24%,.,23%,-4%,.,?
Cc1cccc(C)c1NC(=O)COC(=O)c1cc(-c2cccnc2)nc2ccccc12,.,-4,-17%,8%,3,7%
COc1cnc(NS(=O)(=O)c2ccc(N)cc2)nc1,-1%,-3,20%,45%,-1,4%
CCN1CCN(c2cc(C)c3cc(NC(=O)c4cc(OC)c(OC)c(OC)c4)ccc3n2)CC1,-24%[46.1 µM],.,-3%,.,.,.
O=C(O)CC1SC(N/N=C/c2ccc(Br)cc2)NC1=O (stereo unspecified),7%,79*,-7%,14%,44*,10%
Cc1ccc(S(=O)(=O)c2c(C)nn(C(C)(C)C)c2OC(=O)c2ccco2)cc1,11µM*,14,13µM*,-4%,9,?
O=C1CC[C@@H](CN(Cc2cccnc2)C2CCN(c3ccc(NC(=O)c4cnccn4)cc3)CC2)N1,.,.,25%,.,.,.
O=C(Nc1cccc(-c2cccc(Cl)c2)c1)C1CCN(CC2CCOC2)CC1 (stereo unspecified),.,-5,28%,10µM*,-4,.
CCn1c(=O)c2sccc2n2c(CCCC(=O)Nc3ccc(OC)c(OC)c3)nnc12,5%[46.1 µM],.,-14%,.,.,.
NNC(=O)c1ccc(COc2ccc(Br)cc2)o1,1%[46.1 µM],-7,-8%,1%,6,?
N=C1C(c2ccccc2)=C(O)CN1c1ccccc1,0%,-16,1%,15%,2,?
